Results on 60 molecules are retold here after PubChem BioAssay AID463173 (ICCB-Longwood Screening Facility, Harvard Medical School, 2010).

The structures appear in SMILES notation. About 4,300 (8.3%) of roughly 52,000 compounds were called active. The sample as a whole holds a higher share of actives than the screen did. Unmarked numbers belong to inactive results. No stated cut-off is given here; in the data, active means survival mostly below about 52% (no sharp cut-off); inactive means mostly above about 56%.

For this experiment, the system named is DeltatarO mutant. Put plainly: S. aureus survival, RN4220 and DeltatarO strains – OD600, teichoic acid synthesis inhibitors, primary screen (AID 463173). The conditions noted are these: S. aureus RN4220 wild type/DeltatarO growth, OD600, 18 h, active compounds read low, screened at 18.75 µg/mL (by protocol).
On to `O=C1c2[nH]nc(-c3ccccc3O)c2C(c2ccccc2F)N1Cc1ccncc1` (stereo not given), for which the survival was 94%.

For the molecule `Cc1cc(N2CCN(C)CC2)nc2ccc(NC(=O)Nc3ccc(Cl)cc3)cc12`, the survival was 72%.

On to `O=C(CSc1nc2ccsc2c(=O)n1-c1ccc(Br)cc1)NCc1ccccc1`, for which the survival is 73%.

Take `COC(=O)CN1C(=O)CSc2ccc(S(=O)(=O)Nc3cccc(C)c3C)cc21`: the survival was 63%.

In the case of `COc1ccc(-c2nc3sc(CCNS(=O)(=O)c4c(C)cc(C)cc4C)c(C)n3n2)cc1`, the survival is -1% (active).

`COc1cc(OC)c(NC(=O)CCc2c(C)nc3ncnn3c2C)cc1Cl`: the survival was 97%.

Regarding `CC(=O)N1CCc2cc(S(=O)(=O)NC(CC(C)C)C(=O)Nc3ccc(C(C)C)cc3)ccc21` (stereo not given), the survival is 61%.

For the molecule `Cc1c(CC(=O)NCCc2ccccc2F)c(=O)oc2cc(O)c(Cl)cc12`, the survival is 59%.

Turning to `CC(C)CCNC(=O)c1nn(C)c2c1CSc1ccccc1-2`, the survival is 70%.

With `Cc1ccccc1-c1noc(-c2ccccc2OCC(=O)Nc2ccccc2[N+](=O)[O-])n1`, the survival was 45%.

Turning to `COc1cc(C(Nc2ccc(S(=O)(=O)NCC3CCCO3)cc2)C(=O)NC(C)(C)C)cc(OC)c1OC` (stereo not given), the survival is 109%.

In the case of `Cc1ccc(-c2ccc(=O)n(Cc3cc(C)ccc3C)n2)cc1`, the survival was 57% (active).

In the case of `C=CCn1cc(/C=C(/C#N)C(=O)OCC)c2ccccc21`, the survival was 83%.

Take `Cc1nc2ccccc2n1C(C)c1ccccc1` (stereo not given): the survival was 77%.

Turning to `CN(CCCNC(=O)c1cc2c(Cl)nc3ccccc3c2s1)Cc1ccccc1`, the survival is 55%.

`CCOc1ccc(CNC(=O)Cn2c(=O)c3cccn3c3ccc(F)cc32)cc1OC`: the survival is 47%.

As for `CCc1ccccc1NC(=O)CCC(=O)N1CC(C)Oc2ccc(C)cc21` (stereo not given), the survival was 62%.

Take `Cn1c(=O)c2c(nc(SCC(=O)Nc3ccc(F)c(F)c3)n2Cc2ccccc2F)n(C)c1=O`: the survival was 111%.

In the case of `CCC(=O)N1c2ccccc2CC1C(=O)NCc1ccc(CC)cc1` (stereo not given), the survival is 100%.

As to `COCCn1c(SCC(=O)Nc2ccc(F)c(Cl)c2)nc2c(oc3ccccc32)c1=O`, the survival is 44% (active).

Take `COc1ccc(CCNC(=O)Cn2c(-c3cccs3)cc3cc(F)ccc32)cc1OC`: the survival was 83%.

On to `O=C(CCn1c(=O)c2cccn2c2cccnc21)NCc1ccccc1F`, for which the survival is 100%.

Turning to `COc1cccc(COC(=O)c2nn(-c3ccccc3)nc2N)c1`, the survival was 15% (active).

On to `Cc1ccc(-n2c(=O)c3c(c4cc(C)ccc4n3C)n(Cc3ccc(F)cc3)c2=O)cc1`, for which the survival is 116%.

As for `COC(=O)CN1C(C(=O)c2ccccc2)=C(OC(=O)c2ccccc2)c2ccccc2S1(=O)=O`, the survival is 49%.

As for `O=C(NCc1nc2ccccc2n1Cc1ccccc1Cl)c1ccccc1`, the survival is 97%.

`O=C(CCCCn1c(=O)c2ccccc2n(Cc2ccc(Cl)cc2)c1=O)NCc1ccccc1Cl`: the survival is 97%.

With `COc1cccc(C2CC(=O)Nc3cc(OC)c(OC)c(OC)c32)c1OC(C)C` (stereo not given), the survival was 93%.

`COc1ccccc1CNc1ccc(-c2nc(-c3ccco3)no2)cc1[N+](=O)[O-]`: the survival was 45%.

On to `COc1ccc(-c2nc3c4cnn(-c5ccccc5F)c4ncn3n2)cc1`, for which the survival is 59%.

In the case of `COc1ccccc1NC(=O)Cn1c(=O)n(Cc2ccccc2)c(=O)c2sc3ccccc3c21`, the survival was 68% (active).

`CCOC(=O)Cn1c(=O)n(-c2ccccc2OC)c2nc(-c3cccc(F)c3)nc(C(N)=O)c21`: the survival was 64%.

For `CCN1CCN(c2nc3c(S(=O)(=O)c4ccc(C)cc4)nnn3c3ccsc23)CC1`, the survival is 65%.

Turning to `CCOC(=O)c1cnc(-c2ccccc2)nc1Nc1ccc(C)cc1`, the survival was 90%.

Turning to `Cc1nn(C)c2c1c(C(F)(F)F)cc(=O)n2C(C)C(=O)N1CCN(c2ccccc2)CC1` (stereo not given), the survival was 86%.

As for `COCCN1C(=O)c2[nH]nc(-c3ccccc3O)c2C1c1ccc(Cl)c(Cl)c1` (stereo not given), the survival is 3% (active).

Regarding `COc1ccc(NC(=O)c2c(C)oc3ccc(O)c(CN4CCCC(C)C4)c23)cc1Cl` (stereo not given), the survival is 52% (active).

`O=C(O)CCc1nnc2cnc3ccccc3n12`: the survival was 171%.

As for `O=C(NCc1ccco1)C(Sc1ccccc1)c1ccccc1` (stereo not given), the survival is 101%.

As for `COc1ccc(-n2cc(C(=O)NCc3cccc(OC)c3)c3ccccc3c2=O)cc1`, the survival is 110%.

In the case of `CCOC(=O)c1c(Nc2ccc(F)cc2)nnc(-c2ccccc2)c1-c1ccccc1`, the survival is -3% (active).

For `Cc1ccc(CN2CCC(CNC(=O)Nc3cccc(C)c3C)C2)cc1` (stereo not given), the survival is 112%.

As to `O=S(=O)(c1cccc(S(=O)(=O)N2CCOCC2)c1)N1CCCCCC1`, the survival was 91%.

With `O=C(CCn1c(=O)c2cccn2c2cccnc21)N1CCN(c2cccc(C(F)(F)F)c2)CC1`, the survival is 39% (active).

Consider `CC(C)(C)c1nnc(NC(=O)CS(=O)(=O)Cc2ccccc2)s1`, for which the survival was 95%.

`c1ccc2c(c1)ncn2CCn1cnc2ccccc21`: the survival is 100%.

Turning to `COC(=O)c1cc(-c2cc(OC)c(OC)c(OC)c2)no1`, the survival was 99%.

`O=C(Cn1ccc2cc(S(=O)(=O)N3CCCC3)ccc21)NCc1ccc(Cl)cc1`: the survival is 84%.

As for `Cn1nc(-c2ccc(OCC(=O)Nc3ccccc3)cc2)c2ccccc2c1=O`, the survival is 47%.

Turning to `CC(=O)Nc1nonc1-c1nnc(SCC(=O)Nc2cccc(F)c2)n1-c1ccccc1`, the survival is 19% (active).

`CC1CN(C(=O)N2CCC(C(=O)NCCCc3ccccc3)CC2)c2cc(Cl)ccc2O1` (stereo not given): the survival was 56%.

As for `CCSc1nc(-c2ccccc2F)nc2c1Cc1c(CO)cnc(C)c1O2`, the survival was 52% (active).

On to `O=C(Cn1c(=O)sc2ccccc21)Nc1ccc(O)cc1`, for which the survival was 70%.

As for `Cc1cccc(C)c1OCCCCn1c(C2CC(=O)N(c3ccc(F)cc3)C2)nc2ccccc21` (stereo not given), the survival is 77%.

As to `N#Cc1nc(/C=C/c2ccc(F)cc2)oc1N1CCCCC1`, the survival was 93%.

For `CCN(c1ccc(Cl)cc1)S(=O)(=O)c1nnc(NC(=O)C(C)C)s1`, the survival was 84%.

As to `CCc1ccc2c(c1)NC(c1ccc(C)cc1)=NC(c1cccs1)=N2`, the survival was 68%.

For `COc1ccc(NC(=O)c2ccco2)cc1NC(=O)C(C)(C)Oc1ccc(Cl)cc1`, the survival is 40% (active).

On to `CCOc1ccc(N(CC)C(=O)CCc2nc(-c3ccccc3F)no2)cc1`, for which the survival was 46%.

As to `CCOc1ccccc1NC(=O)CCCc1nc(-c2ccccc2Cl)no1`, the survival is 38% (active).
